Laboratory results: the supplement of paper PMC11219838
Values without a mark were called inactive.

tested on: Meloidogyne hapla J2; test: proportion of mobile M. hapla J2 relative to DMSO control (fraction of DMSO control); higher = more viable, less nematicidal, active = 0.7 or less; details: 60 µM; 5 days; temperature: 20 °C
Description: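 DODA library (846 commercial 1,3,4- and 1,2,4-oxadiazole compounds plus commercial nematicide controls) screened at a single dose of 60 µM (0.6% DMSO) in 96-well plates, two biological replicates. Read-outs: C. elegans N2 L1 survival/reproduction score at day 6, 20 °C (0: 0-10 worms, 1: 11-20, 2: 21-50, 3: >50, 4: overgrown/starved). C. elegans daf-2 dauer, D. dipsaci and M. hapla J2 mobility at day 5, 20 °C, and P. penetrans mobility at day 5, 20 °C, each relative to DMSO controls. M. hapla egg hatching at day 12, 25 °C, relative to the mean of 8 DMSO wells on the same plate.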

Row | Compound | proportion of mobile M. hapla J2
1 | Cc1ccc(SC(C)c2nc(-c3cccnc3)no2)cc1 (stereo not given) | 0.874
2 | COc1cccc(NC(=O)CSc2nnc(-c3ccc(C)cc3)o2)c1 | 1.04
3 | Cc1cc(Cl)ccc1OCc1nc(-c2ccccc2)no1 | 1.02
4 | Cc1cc(OCc2nc(-c3ccccc3)no2)ccc1Cl | 0.844
5 | CCOc1cc(-c2nc(-c3cccnc3)no2)cc(OCC)c1OCC | 1.05
6 | Brc1ccc(-c2noc(CSc3ccccc3)n2)cc1 | 1.09
7 | Cc1ccc(-c2noc(COc3ccc(Cl)cc3C)n2)cc1 | 0.996
8 | FC(F)(F)c1cccc(-c2noc(-c3cccnc3)n2)c1 | 0.813
9 | COc1cccc(-c2nnc(SCc3ccccc3C)o2)c1 | 1.01
10 | COc1ccc(-c2nnc(SCC(=O)Nc3ccccc3F)o2)cc1 | 1.04
11 | Clc1ccc(-c2noc(-c3ccc4c(c3)OCCO4)n2)cc1 | 1.02
12 | Cc1csc(NC(=O)CSc2nnc(-c3ccccc3Cl)o2)n1 | 0.849
13 | Nc1nc(CSc2nnc(-c3ccccc3)o2)cs1 | 0.752
14 | CNC(=O)c1ccccc1-c1nc(-c2ccc(F)cc2)no1 | 0.987
15 | Clc1ccc(-c2nc(-c3ccccc3Br)no2)cc1 | 0.984
16 | Cc1cc(OCc2nc(-c3ccc(NC(=O)c4ccc5c(c4)OCO5)cc3)no2)ccc1Cl | 0.843
17 | Clc1cccc(OCc2nc(-c3ccncc3)no2)c1 | 0.85
18 | COc1ccc(-c2noc(COc3ccc(C)cc3C)n2)cc1 | 0.93
19 | Clc1ccc(SCc2nc(-c3ccccc3)no2)cc1 | 0.783
20 | Fc1ccc(OCc2nc(-c3ccc(Cl)cc3)no2)cc1 | 1.1

Row | Compound | proportion of mobile M. hapla J2
21 | O=C(CSc1nnc(-c2ccc(Cl)cc2)o1)Nc1ccc(F)cc1 | 0.912
22 | CC(Oc1ccccc1)c1nc(-c2cccnc2)no1 (stereo not given) | 1.06
23 | Cc1ccc(-c2nc(-c3ccccc3Br)no2)cc1 | 0.962
24 | Clc1ccc(OCc2ccccc2)c(-c2nc(-c3cccnc3)no2)c1 | 1.01
25 | O=C(Nc1ccc(-c2noc(-c3ccc(Cl)cc3)n2)cc1)c1ccco1 | 1.04
26 | c1ccc2c(-c3nc(-c4ccncc4)no3)cccc2c1 | 0.917
27 | Cc1ccc(OC(C)c2nc(-c3cccnc3)no2)cc1 (stereo not given) | 1.03
28 | CCCc1nnc(CSc2nnc(-c3ccc(Cl)cc3)o2)o1 | 0.983
29 | Ic1ccc(OCc2nc(-c3ccncc3)no2)cc1 | 1.01
30 | Brc1ccccc1-c1nc(-c2ccccc2)no1 | 1.04
31 | CCc1ccc(C(=O)Nc2ccccc2-c2nc(-c3cccnc3)no2)cc1 | 1.03
32 | N#Cc1ccc(OCc2nc(-c3cccs3)no2)cc1 | 0.908
33 | CCOc1nc(-c2ccccc2)ccc1-c1noc(-c2cccc(C)c2)n1 | 0.805
34 | Cn1c(SCc2nc(-c3ccccc3)no2)nnc1-c1ccco1 | 0.98
35 | Cc1cc(OCc2nc(-c3cccnc3)no2)ccc1Cl | 0.942
36 | COc1cccc(-c2noc(COc3cccc(C)c3)n2)c1 | 0.995
37 | Fc1ccc(-c2nc(-c3ccc(Br)cc3)no2)cc1 | 0.848
38 | Ic1ccc(CSc2nnc(-c3ccco3)o2)cc1 | 0.872
39 | COc1ccc(Cl)cc1NC(=O)CSc1nnc(-c2ccco2)o1 | 0.917
40 | COc1ccc(Cl)cc1-c1noc(-c2ccccc2C)n1 | 0.93
